# Reference: PubChem BioAssay (EPA / NIEHS)
# The source made the active and inactive calls. The calls were made as follows: active = hit-call score of the fitted dose curve at least 0.9, where 1 is the maximum; inactive = score below 0.9.
# Assay: CCTE_Padilla_ZF_144hpf_TERATOSCORE: (Legacy) CCTE's 144 Hour Post-fertilization zebrafish Assay Teratoscore, Padilla Lab (AID 2283679);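 as to AC50: zebrafish embryos with chorions exposed by immersion from 6-8 hpf to 5 dpf with daily renewal; teratogenicity score from eye scoring of death hatching and malformations at 144 hpf; higher score means more developmental defects relative to DMSO baseline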
# Method in brief: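 Larvae scored by eye at 144 hpf for death, hatching and malformations after a day in clean Hanks'. Before that, daily-renewed exposure at 80 uM (0.4% DMSO, 26C) from roughly 6-8 hpf through 5 dpf, 4 embryos per chemical.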
SMILES,AC50,outcome
CCCCCCc1ccc(O)cc1O,14.9 µM (active),
CCCCC(CC)COC(=O)CCCCCCCCC(=O)OCC(CC)CCCC (configuration not stated),,inactive
CCc1cc(SCc2sc(-c3ccc(C(F)(F)F)cc3)nc2CN2CCN(c3ccc(OC)cc3)CC2)ccc1OCC(=O)O,5.47 µM (active),
O=C(OC[C@H]1O[C@@H](OC(=O)c2cc(O)c(O)c(OC(=O)c3cc(O)c(O)c(O)c3)c2)[C@H](OC(=O)c2cc(O)c(O)c(OC(=O)c3cc(O)c(O)c(O)c3)c2)[C@@H](OC(=O)c2cc(O)c(O)c(OC(=O)c3cc(O)c(O)c(O)c3)c2)[C@@H]1OC(=O)c1cc(O)c(O)c(OC(=O)c2cc(O)c(O)c(O)c2)c1)c1cc(O)c(O)c(OC(=O)c2cc(O)c(O)c(O)c2)c1,4.71 µM (active),
O=C(CCCCCCCCc1cccnc1)N1CCC(C=C(c2ccccc2)c2ccccc2)CC1,14.2 µM (active),
CC/C(=C\C(=N/O)C(N)=O)C(C)[N+](=O)[O-] (configuration not stated),,inactive
CC(C)CCCCCCCOC(=O)CCCCC(=O)OCCCCCCCC(C)C,,inactive
CC(=O)OCCC(C)C,,inactive
Cc1[nH]cnc1C[C@H]1CCc2c(C)c3ccccc3n2C1=O,13.8 µM (active),
CCOC(=O)CC(CC(=O)OCC)(OC(C)=O)C(=O)OCC,,inactive
COC(=O)CC(=O)OC,,inactive
CC1(C)C(=O)N(Br)C(=O)N1Br,,inactive
CCCN(C1CCN(C(=O)C2CCNCC2)CC1)[C@@H]1CCc2ccc(OC)cc2C1,,inactive
CCOC(=O)COc1ccc2c(c1)CC(NCC(O)c1cccc(Cl)c1)CC2 (configuration not stated),6.13 µM (active),

# Assay: STM_H9_OrnithineISnorm_perc: Stemina devTOX quickPredict H9 human embryonic stem cell (hESC)-based Assay for Ornithine (ORN) Metabolite Biomarker, Normalized (AID 2283712);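 also: ornithine released into spent medium during last day measured by mass spectrometry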
# Method in brief: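 Cells: undifferentiated H9 hESC. Dosing: 72 h, media replaced every 24 h. Sample: final 24-h conditioned media, 40% acetonitrile. Read: UPLC-HRMS ornithine area vs 13C standard, % DMSO control.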
SMILES,AC50,outcome
CN(C)c1ccc(N=NS(=O)(=O)O)cc1,28.5 µM (active),
Cn1c(=O)c2c(ncn2C)n(C)c1=O,,inactive
CNCc1ccc(NC(=O)c2c[nH]c3c2C(=O)CCC3)cc1,,inactive
CC[C@H]1CC[C@H](NCc2cc3c(cc2OC)[C@H]2C[C@H]2C(=O)N3C)[C@H](c2ccccc2)N1,9.25 µM (active),
O=c1n(CC2CO2)c(=O)n(CC2CO2)c(=O)n1CC1CO1 (configuration not stated),0.49 µM (active),
CCOC(=O)c1ccc(C2CCC(NC[C@H](O)COc3ccc(O)c(NS(C)(=O)=O)c3)CC2)cc1 (some centres not stated),,inactive
O=c1[nH]c2ccc(S(=O)CCN3CCC(Cc4ccc(F)cc4)CC3)cc2o1 (configuration not stated),,inactive
O=C1CCC(N2C(=O)c3ccccc3C2=O)C(=O)N1 (configuration not stated),0.124 µM (active),
Cn1cnc([N+](=O)[O-])c1Sc1ncnc2nc[nH]c12,3.25 µM (active),
CC(C)=CCCC(C)=CC=O,0.0217 µM (active),
CC(C)CC(C)(O)C#CC(C)(O)CC(C)C (configuration not stated),75 µM (active),
NC(=O)NO,371 µM (active),
CCN(C(=O)c1cc(C)cc(OC[C@H](C)Nc2ccncc2)c1)C(C)C,,inactive
